Sampled rows, rich in hits. Any-hit rate of the full collection: about 2.6%.
SIAE primary: human SIAE inhibition, primary screen. Q9HAT2. SIAE FP-Rh probe binding, fluorescence polarization. inhibition, % at 9.66 µM. 370,000 compounds, 0.69% hits. AID 1053197;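 active = inhibition above a cutoff: mean of compounds within the control limits plus 3 SD of those, cut at about 17% in these data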;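 note: 0% = plate median of compound wells and 100% = probe without SIAE protein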
Target sequence (Q9HAT2 whole entry, looked up): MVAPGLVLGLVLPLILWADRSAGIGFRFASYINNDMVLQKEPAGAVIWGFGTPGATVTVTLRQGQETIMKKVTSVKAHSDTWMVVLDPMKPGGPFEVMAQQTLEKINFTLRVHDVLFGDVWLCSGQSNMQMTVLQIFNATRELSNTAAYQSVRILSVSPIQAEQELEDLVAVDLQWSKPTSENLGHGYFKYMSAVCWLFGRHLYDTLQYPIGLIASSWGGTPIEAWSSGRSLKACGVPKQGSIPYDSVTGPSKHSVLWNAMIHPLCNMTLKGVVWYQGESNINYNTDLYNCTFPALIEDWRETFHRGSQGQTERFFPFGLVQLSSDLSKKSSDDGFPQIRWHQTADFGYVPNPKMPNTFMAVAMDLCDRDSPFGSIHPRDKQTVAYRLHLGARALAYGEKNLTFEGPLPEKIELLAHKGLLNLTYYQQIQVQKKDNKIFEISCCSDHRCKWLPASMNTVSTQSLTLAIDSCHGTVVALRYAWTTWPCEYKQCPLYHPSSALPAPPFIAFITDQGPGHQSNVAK
PRMT1 FP inh: PRMT1 (human) inhibition, primary screen. recombinant PRMT1, activity-based probe fluorescence polarization. inhibition, % at 2.79 µM. 370,000 compounds, 1.3% hits. AID 652257;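 active = inhibition above about 21% made by adding two undisclosed values, limit read from the data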
Fam108B inh: counter-screen for RBBP9 inhibitors: inhibitors of mouse Fam108B; recombinant Fam108B, FP-Rh probe fluorescence polarization; inhibition, % at 9.51 µM; 300,000 compounds, 0.33% hits;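 active = inhibition above the screen mean inhibition plus 3 SD, computed separately per campaign, cut at about 18% in these data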;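 note: inhibitors lower polarization as less probe binds the enzyme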
PAD4 inh: inhibitors of human PAD4. Q9UM07. recombinant PAD4, RCA probe fluorescence polarization. inhibition, % at 6.36 µM. 330,000 compounds, 0.41% hits;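 active = percent inhibition above a cutoff equal to the mean of all tested compounds plus 3 SD, cut at about 15% in these data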;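 note: 0% = PAD4 with RCA probe and DMSO and 100% = probe without PAD4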
TCR-CD3 inh: human TCR-CD3 binding inhibition; TAMRA-labeled TCR probe fluorescence, biochemical; inhibition, % at 9.4 µM; 360,000 compounds, 0.37% hits; in the data active = inhibition above about 19%;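 note: recombinant mutant TCR 2C K166C tagged with TAMRA read by polarization; 0% = receptor in buffer alone and 100% = receptor with positive control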
PME-1 inh: blocks human protein phosphatase methylesterase 1 | recombinant PME-1, FP-Rh probe fluorescence polarization | inhibition, % at 5.9 µM | 320,000 compounds, 0.53% hits | AID 2130;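 active = inhibition above the campaign mean of all compounds plus 3 SD, cut at about 26% in these data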;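 note: competitive labeling of PME-1 active site by serine hydrolase directed probe; 0% = PME-1 with DMSO and 100% = wells lacking PME-1 enzyme; inhibitors block probe labeling so polarization falls and inhibition rises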
* hit, by the source's call; / = not tested or not shown.

SMILES	SIAE primary	PRMT1 FP inh	Fam108B inh	PAD4 inh	TCR-CD3 inh	PME-1 inh
CCCC1CCC2(CC1)CCC2OC(=S)Nc1ccccc1Cl (stereo not given)	-5	1	/	/	/	/
CC#CCN1c2ccccc2[C@]23C[C@@H](C(=O)OC)N(C(=O)c4cc(C)oc4C)C2=NC(C(=O)OC)=C(C(=O)OC)[C@H]13	2	1	0	-1	6	28*
Cc1cc(C(F)F)nn1CC(=O)NC1C(=O)N2C(C(=O)O)=C(CSc3nnnn3C)CSC12 (stereo not given)	3	24*	-4	-1	4	-5
O=C(Nc1ccc(N2CCOCC2)c2nonc12)C1CCCC1	4	-2	5	-10	-2	6
Nc1[nH]c(C(=O)c2ccccc2)c(-c2ccc(Cl)cc2Cl)c1C(=O)c1cccs1	-3	2	/	/	/	/
CCCC(=O)N(Cc1cc(=O)[nH]c2ccccc12)c1ccccc1	-8	9	-2	4	-7	1
O=C(CSc1nnc(-c2ccco2)c(-c2ccco2)n1)Nc1ccccc1	9	48*	15	-5	9	5
O=C(CN(CCc1ccccc1)S(=O)(=O)c1ccccc1)N1CCOCC1	0	0	/	/	/	/
COc1cc(OC)c(NC(=S)Nc2cc(Cl)cc(Cl)c2)cc1Cl	13	0	21*	-1	4	9
CCN(CC)S(=O)(=O)c1cc(NC(=O)C(C)N2CCN(c3ccccn3)CC2)ccc1C (stereo not given)	-5	1	3	-1	-2	29*
CC(C)=CCC/C(C)=C/CNCC(=O)N1c2ccccc2[C@]2(C)C[C@@H]3C(=O)N(C/C=C(\C)CCC=C(C)C)CC(=O)N3[C@H]12	6	2	/	/	/	/
Cc1cccc(C2C3=C(Nc4[nH]n(-c5ccccc5)c(=O)c42)c2ccccc2C3=O)c1 (stereo not given)	20*	21*	/	/	4	/
CCOC(=O)[C@@]12CN(C(=O)OC(C)(C)C)CC=C1N(Cc1ccc(OC)cc1)C(=O)[C@H]2CC(=O)N1CCN(C(=O)c2ccco2)CC1	9	-1	/	/	/	/
COc1ccc(C(NC(=O)CC(C)C)c2c(O)ccc3ccccc23)cc1 (stereo not given)	0	2	-4	2	1	-4
O=C(CN(CCc1ccccc1)S(=O)(=O)c1cccs1)N1CCOCC1	-1	0	/	/	/	/
O=C(Nc1cccc(NC(=O)c2ccccc2Cl)c1)c1ccco1	-6	0	0	0	0	-3
COC(=O)[C@]12C[C@H](CC(=O)N3CCN(C(=O)C4CC4)CC3)C(=O)N(Cc3ccco3)C1=C[C@H](C(C)(C)C)O[C@@H]2C	-1	6	/	/	/	/
Cc1cccc(C)c1NS(=O)(=O)c1ccc(NC(=O)c2ccc(Cl)c([N+](=O)[O-])c2)cc1	-5	2	-10	2	2	33*
CCCCNC(=O)C[C@@H]1C[C@]2(C(=O)OCC)CCC3=C2N(CCC3)C1=O	2	-3	/	/	/	/
O=c1cc(-c2ccccc2)oc2ccc3ccccc3c12	4	-3	/	/	-4	/
CCOC(=O)C1=C(COC(=O)/C=C/c2ccc(C)o2)NC(=O)NC1C (stereo not given)	1	23*	/	-2	2	-3
Cc1nonc1NC(=O)CSc1nc(C2CCCCC2)nc2ccccc12	1	3	-1	13	-5	3
Cc1ccnc(NC(=S)NC(=O)/C=C/c2ccco2)c1	4	23*	-4	2	1	-2
Cc1c(-c2ccc(/C=N/NC(=O)C(=O)Nc3ccccc3F)o2)cccc1[N+](=O)[O-]	-6	4	2	1	-4	10
CCN(C(=O)COC(=O)c1cc(-c2ccc(C)o2)nc2ccccc12)C1CCS(=O)(=O)C1 (stereo not given)	12	23*	0	1	-9	5
SMILES	SIAE primary	PRMT1 FP inh	Fam108B inh	PAD4 inh	TCR-CD3 inh	PME-1 inh
Cc1cc(CSc2ccccc2)ccc1NC(=O)c1ccc(C)c([N+](=O)[O-])c1	3	-3	-4	-1	2	1
CSc1cc(-c2ccco2)oc1C(=O)c1ccco1	2	25*	1	4	0	2
O=C(CSc1nnc(-c2ccco2)n1-c1ccc(Cl)cc1)Nc1ccccc1-c1ccccc1	-1	5	/	/	/	/
CCN(CC)CCn1c2ccccc2c2nc3ccccc3nc21	-5	-5	0	-1	9	-6
CCCC(=O)Nc1sc(Cc2ccccc2)c(C)c1C(N)=O	3	23*	5	4	-4	0
COc1ccc(C(=O)c2c(C(F)(F)F)oc3c2C(=O)c2ccccc2C3=O)cc1OC	6	0	7	34*	4	4
CN1C(C(=O)Nc2cccc(O)c2)=CC(c2ccco2)=NS1(=O)=O	-2	3	3	2	-4	4
CC(C)(C)N(NS(=O)(=O)c1ccc(F)cc1)c1ccccc1	7	22*	-4	-6	2	3
Cc1nn(-c2ccccc2)c(Cl)c1C(=O)NCC(C)C	3	0	-1	5	-6	-4
CNc1ccc(Br)cc(C(=O)/C=C/c2ccc(Cl)cc2Cl)c1=O	13	22*	10	-8	11	11
CCCCOC(=O)c1ccc(NC(=O)Nc2ccc(OC)c(OC)c2)cc1	20*	-3	14	0	9	40*
O=C(CCCc1nc2ccccc2s1)N1CCN(c2ccccc2)CC1	4	23*	2	1	8	3
Cc1ccccc1N=Nc1c(C)[nH]n(C(N)=S)c1=O	-3	2	4	-1	-2	-3
N#CC1=C(N)C(C#N)(C#N)C(c2cccnc2)C2CN(C(=O)OCc3ccccc3)CC=C12 (stereo not given)	2	0	0	1	12	28*
CC(=O)c1ccc(CCCCCCCCCC(=O)O)s1	7	2	0	0	4	-3
C[C@H](CO)N1C[C@H](C)[C@@H](CN(C)C(=O)Nc2ccc(C(F)(F)F)cc2)Oc2c(NC(=O)Nc3ccc(C(F)(F)F)cc3)cccc2C1=O	-152	4	/	0	20*	/
COc1ccccc1C1NC=C([N+](=O)[O-])C=C1[N+](=O)[O-] (stereo not given)	3	24*	12	-12	-14	6
CC(C)=CCC/C(C)=C/C[C@]12C[C@H](C(=O)O)N(C(=O)OC(C)(C)C)[C@@H]1N(C(=O)OC(C)(C)C)c1ccccc12	1	6	/	/	/	/
CC1(C)CC(=O)C2=C(C1)OC(N)=C(C#N)C2c1ccccc1[N+](=O)[O-] (stereo not given)	4	23*	2	-6	5	4
CNc1ccc(Br)cc(C(=O)/C=C/c2cccc(OC)c2)c1=O	8	27*	3	-4	10	13
O=C(NCc1ccccc1)OC1CCC12CCC(c1ccccc1)CC2 (stereo not given)	-4	-1	/	/	/	/
Oc1ccc2ccccc2c1CNc1ccc2ccccc2c1	8	25*	/	/	8	/
Nc1[nH]c2cc(C(F)(F)F)ccc2c1C(=O)NCc1ccc(F)cc1	8	4	/	/	/	/
